Compounds with a hit are over-represented: about 10% of the library has one in this group of screens.
G9a inh – inhibitors of human histone lysine methyltransferase G9a; Q96KQ7; G9a H3K9 monomethylation, AlphaScreen, 2 h; Potency, µM (series often up to 102 µM), for the others: top-dose activity, negative = inhibition, actives largely listed as inhibitors; 8.8% of 350,000 active; AID 504332; also: potency is read from the fitted curve at half-maximal effect; % is scaled to controls: 0 for no effect and ±100 for the full control effect; nearly all actives have a fitted effect of over 75% in size
Target sequence (Q96KQ7 913-1193 limits assumed): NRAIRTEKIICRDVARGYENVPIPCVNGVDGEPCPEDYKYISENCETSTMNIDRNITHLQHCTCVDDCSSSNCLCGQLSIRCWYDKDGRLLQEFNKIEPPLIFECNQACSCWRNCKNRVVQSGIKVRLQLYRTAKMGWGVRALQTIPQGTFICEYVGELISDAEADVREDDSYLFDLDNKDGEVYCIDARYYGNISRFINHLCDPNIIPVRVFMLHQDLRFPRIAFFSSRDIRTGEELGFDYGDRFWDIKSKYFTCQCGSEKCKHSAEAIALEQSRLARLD
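Step 1: enzyme (final 20 nM) with compound, 15 min RT. Step 2: substrate peptide 500 nM and SAM 20 uM, 2 h RT. Step 3: anti-H3K9me1 antibody and AlphaScreen beads, 10 min, then plate read.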
BAZ2B block – inhibitors of human BAZ2B bromodomain; Q9UIF8; AlphaScreen BAZ2B-H3K14Ac peptide displacement; Potency, µM (series often up to 114 µM), inactives show at the highest dose activity change, negative = inhibition, actives largely listed as inhibitors; 4.4% of 360,000 active; AID 504333; also: potency is read from the fitted curve at half-maximal effect; % is scaled to controls: 0 for no effect and ±100 for the full control effect; nearly all actives have a fitted effect of over 60% in size
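Compounds, titrated to a top concentration of 110 uM, were incubated 30 min at room temperature with preformed BAZ2B/acetyl-K14 H3 peptide complex (50 nM each). Proximity signal was measured by AlphaScreen after 20 min with beads.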
HP1b chromo inh – blocks HP1-beta chromodomain binding to methylated histone tails | P83916 | AlphaScreen HP1-beta / biotin-H3K9me3 peptide binding | Potency, µM (series often up to 114 µM), for the others: top-dose activity change, negative = inhibition, usual class: inhibitors | 0.56% of 390,000 active; also: potency is read from the fitted curve at half-maximal effect; nearly all actives have a fitted effect of over 70% in size
Target sequence (P83916 whole entry, looked up): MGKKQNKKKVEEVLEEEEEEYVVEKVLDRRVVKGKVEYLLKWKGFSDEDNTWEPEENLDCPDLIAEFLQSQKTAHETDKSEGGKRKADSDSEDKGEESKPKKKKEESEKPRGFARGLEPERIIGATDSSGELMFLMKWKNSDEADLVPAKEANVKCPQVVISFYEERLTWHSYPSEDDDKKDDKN
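AlphaScreen: HP1-beta (50 nM) preformed 30 min with biotin-H3(1-18)K9me3 peptide (50 nM) in PBS pH 7.4, 0.01% Tween-20. Compound added for 30 min at RT, then streptavidin donor/nickel chelate acceptor beads (10 ug/mL) for 30 min.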
JMJD2A Tudor inh – blocks the human JMJD2A Tudor domain | O75164 | AlphaScreen JMJD2A-Tudor / H3K4me3 peptide binding | Potency, µM (doses to about 114 µM), without a hit: top-dose activity change, negative = inhibition, usual class: inhibitors | 4.4% of 390,000 active | AID 504339; also: potency is read from the fitted curve at half-maximal effect; % is scaled to controls: 0 for no effect and ±100 for the full control effect; nearly all actives have a fitted effect of over 50% in size
Six1-Eya2 blk – Six1/Eya2 interaction inhibition; Q15475+O00167; AlphaScreen GST-Six1/His-Eya2 binding, biochemical; stronger effect = lower value; activity change, % (test concentration not listed); 0.56% of 360,000 active; AID 651725; in the data active = activity change below about -65%; inconclusive = mostly about -30% to -63%; also: % is scaled to controls: 0 for no effect and ±100 for the full control effect
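GST-Six1 + His-Eya2 (5X stock: 250/500 nM); Tris pH 8.0, 300 mM NaCl, 0.05% BSA, 0.02% Tween 20; GSH donor/Ni acceptor beads; 1 h 37 °C dark; AlphaScreen readout.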
CtBP-E1A blk – inhibitors of CtBP/E1A interaction; AlphaScreen GST-E1A/His-CtBP binding, 1536-well; stronger effect = lower value; activity change, % (concentration not given with the values); 0.49% of 340,000 active; AID 651724; in the data active = activity change below about -65%; inconclusive = mostly about -30% to -63%; also: % is scaled to controls: 0 for no effect and ±100 for the full control effect
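Homogeneous bead-based format: GST-tagged E1A captured on glutathione donor beads, His-tagged CtBP on nickel acceptor beads; compounds precede bead addition by 2 h at 37 °C.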
An asterisk follows results filed as active; ? = inconclusive; · = no result given; ! = repeats disagree; [ ] = dose if it differs, or a comment. Unless noted, calls follow the shape of the dose curve; as a rule, active = well fitted inhibition curve with a large enough effect; inconclusive = small, poorly fitted or top-dose-only effect; inactive = no such curve, though single readings can be large or run the other way.

SMILES	G9a inh	BAZ2B block	HP1b chromo inh	JMJD2A Tudor inh	Six1-Eya2 blk	CtBP-E1A blk
Cc1cc2c(ncn2Cc2ccccc2)c(N)c1C	?	71µM*	-26%	?	-1	1
CC(C)OCCCn1c(=S)[nH]c2ncccc2c1=O	50µM*	-7%	-6%	?	4	3
Cc1nn(CC(=O)Nc2ccccc2C(F)(F)F)c(=O)c2cccn12	3.2µM*!	22µM*!	?	8.9µM*!	-2	·
CNC(=O)c1[nH]cnc1C(=O)Nc1ccccc1	5%[0.501 µM]	?	22%	-23%	-11	-16
Cc1ccc(C(C)C)c(OCCCNCc2cccnc2)c1	50µM*	-34%	30%	-7%	4	3
CC(C)C[C@@H](CN)NC(=O)c1nc[nH]c1C(=O)N[C@@H](Cc1ccccc1)C(=O)CNC[C@H](C)NC(=O)c1nc[nH]c1C(=O)N[C@@H](C)C(=O)O	·	·	56%	79µM*	-10	-8
CC(COc1cccc2ccccc12)CN1CCN(C)CC1 (stereo not drawn)	45µM*	4%	19%	-19%	-10	-14
O=C(CCCN1C(=O)/C(=C\c2cccs2)SC1=S)Nc1ccc(C(=O)O)cc1	-40%	?	-6%	-31%	-28	-26
O=C(CN1C(=O)/C(=C/c2ccccc2F)SC1=S)NC1C=CS(=O)(=O)C1 (stereo not drawn)	·	-32%	50%	-11%	-5	-1
O=C(c1ccccc1)N1CCN(CC(O)COc2cccc3ccccc23)CC1 (stereo not drawn)	-6%[0.501 µM]	0%	37%	-14%	-2	·
NS(=O)(=O)c1ccc(S(=O)(=O)N(CCc2ccccc2)Cc2ccccn2)cc1	17%	0%	14%	-20%	2	-6
Cc1cccc(OCCCCn2c(C3CC(=O)N(c4ccccc4Cl)C3)nc3ccccc32)c1 (stereo not drawn)	13µM*	50µM*	3%	-35%	·	·
CCOC(=O)C1=C(C)NC(=O)NC1c1ccc(N(CC)CC)cc1 (stereo not drawn)	45µM*	-37%	10%	?	-16	-4
O=C(Nc1ccc2c(c1)OCCO2)c1cnc2n(c1=O)CCS2	50µM*	2%	36%	1%	-2	-2
CCc1cc(=O)[nH]c(SCc2cccnc2)n1	21%	4%	12%[57 µM]	-15%	4	·
Cc1ccc(-c2cc(NC(=O)C(C)Oc3ccccc3F)on2)cc1 (stereo not drawn)	12%[59 µM]	17%	81%	9%	·	·
COc1ccc(Nc2c(-c3ccco3)nc3cccc(C)n23)cc1	25µM*	22µM*	?	56µM*	-18	0
NNC(=O)c1cc(O)c(O)c(O)c1	8.9µM*	18µM*	45µM*	1.8µM*	-25	·
CC1=CN2C(=N)/C(=C/c3ccc(Sc4ccc(C)cc4)o3)C(=O)N=C2S1	25µM*	22µM*	28µM*	-23%	-25	-21
CCCCNS(=O)(=O)c1ccc2nc(-c3cccnc3)cc(C(=O)NCCC)c2c1	2%[59 µM]	7%	14%	7%	·	·
Cc1noc(C)c1NC(=O)Nc1ccc2c(c1)C(=O)N([C@H](C)CO)C[C@H](C)[C@H](CN(C)C)O2	·	·	32%	-20%	1	4
COC(=O)CC(NC(=S)NC(=O)c1ccccc1)c1ccc(Br)cc1 (stereo not drawn)	40µM*	-19%	25%	-8%	-16	·
CCCCC(=O)NC(c1ccc(N(CC)CC)cc1)c1ccc2cccnc2c1O (stereo not drawn)	-10%	45µM*	20%	?	?	-78*
O=C(Nc1ccccc1)c1ccccc1NC(=O)C1CCCCC1	?	-1%	22%	-14%	0	13
CCCCOC(=O)c1ccc(NC(=O)/C(C#N)=C/c2ccc(-c3ccccc3)o2)cc1	-31%[59 µM]	-30%	22%	-19%	·	·
SMILES	G9a inh	BAZ2B block	HP1b chromo inh	JMJD2A Tudor inh	Six1-Eya2 blk	CtBP-E1A blk
CCOC(=O)N1CCc2c(sc(NC(=O)c3ccc(Cl)s3)c2C(N)=O)C1	28µM*	-31%	·	·	·	·
CCOC(=O)c1c(CSc2ccccc2)n(C)c2ccc(O)cc12	35µM*	1%	14%	-12%	5	-9
N#Cc1ccccc1S(=O)(=O)N1CCN(c2nc(-c3cccnc3)nc3ccccc23)CC1	50µM*	14%	12%	?	-9	-2
CCN(CC)S(=O)(=O)c1ccc2c(c1)N(CC(=O)Nc1cccc(C)c1C)C(=O)C1CCCN21 (stereo not drawn)	-32%[59 µM]	6%	26%	9%	·	·
O=C(NNc1ccc(C2CCCCC2)cc1)C(O)(c1ccccc1)c1cccs1 (stereo not drawn)	1%[0.501 µM]	50µM*	14%	-30%	-11	4
COc1cc(C(=O)Nc2ccc(NC(=O)C(C)C)nc2)cc(OC)c1OC	?	79µM*	26%	-22%	3	2
